According to PubChem BioAssay (EPA / NIEHS):
Inconclusive results are not listed. Active and inactive are the calls of the source. How the source made its calls, unless noted: active means hit-call score of the fitted dose curve at least 0.9, where 1 is the maximum; inactive means score below 0.9.

What was measured:
[1] = IUF_NPC1a_proliferation_area_72hr: Leibniz Research Institute for Environmental Medicine (IUF) 72-hour Neural Progenitor Cell Proliferation Area Assay (NPC1a) (AID 2284208)
In short: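 Measured in 3D suspension: each well held one primary hNPC sphere grown with EGF and FGF at pH 7.2-7.6. Compound stayed on for 72 h, then area was imaged; spheres lacking growth factors defined reduced proliferation.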

[2] = IUF_NPC1_viability_72hr: Viability Assessment at 72 hours in the Leibniz Research Institute for Environmental Medicine (IUF) Neural Progenitor Cell Proliferation Assay (NPC1) (AID 2284209)
In short: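 Human fetal-cortex neural progenitor spheres (0.25–0.35 mm, one per well) grown in EGF/FGF proliferation medium at 37C, pH 7.2-7.6, exposed 72 h without renewal; viability read as alamar blue resazurin-to-resorufin fluorescence relative to DMSO.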

[3] = CCTE_Mundy_HCI_Cortical_Synap_Neur_Matur_NeuriteSpotCountPerNeuriteLength: CCTE's Synaptogenesis and Neurite Maturation Assay in rat cortical cells for Neurite Spot Count per Neurite Length, Mundy Lab (AID 2284210)
In short: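 Rat primary cortical cultures, AraC added at DIV 5 to suppress glia; chemical exposure from DIV 7 to DIV 12. Fixed cells stained for MAP2 and synaptophysin plus Hoechst; synaptophysin puncta per neurite length quantified by high-content imaging, relative to DMSO.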

[4] = CCTE_Mundy_HCI_Cortical_NOG_NeuriteLength: CCTE's Neurite Outgrowth Assay in rat cortical cells for Neurite Length, Mundy Lab (AID 2284213)
In short: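 Neurite length was read by high-content imaging of βIII-tubulin-labelled neurites in rat primary cortical cultures. Activity was fitted relative to DMSO.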

[5] = CCTE_Mundy_HCI_Cortical_Synap_Neur_Matur_NeuriteLength: CCTE's Synaptogenesis and Neurite Maturation Assay in rat cortical cells for Neurite Length, Mundy Lab (AID 2284214)
In short: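 Rat primary cortical cells were plated, treated with AraC at DIV 5 to arrest glial growth, then chemical-dosed with media change at DIV 7 through DIV 12. Fixed cells stained for MAP2, synaptophysin and Hoechst; neurite length quantified by high-content imaging.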

[6] = CCTE_Mundy_HCI_Cortical_Synap_Neur_Matur_NeuriteSpotCountPerNeuron: CCTE's Synaptogenesis and Neurite Maturation Assay in rat cortical cells for Neurite Spot Count per Neuron Count, Mundy Lab (AID 2284215)
In short: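 Developing rat cortical neurons, with glia suppressed by AraC, are exposed to chemicals from DIV 7 to DIV 12. Automated fluorescence imaging of MAP2-labelled neurites and synaptophysin puncta yields a count per neuron, normalised against DMSO wells.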

[7] = CCTE_Mundy_HCI_Cortical_Synap_Neur_Matur_SynapseCount: CCTE's Synaptogenesis and Neurite Maturation Assay in rat cortical cells for Synapse Count, Mundy Lab (AID 2284218)
In short: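 Rat primary cortical cells in 96-well plates received AraC at DIV 5 and were dosed with chemicals at DIV 7 with media change, through DIV 12 (288.33 h). Synapses per neuron counted by high-content imaging of MAP2/synaptophysin/Hoechst staining, versus DMSO baseline.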

[8] = CCTE_Mundy_HCI_hN2_NOG_NeuriteCount: CCTE's Neurite Outgrowth Assay in human hN2 cells for Neurite Count, Mundy Lab (AID 2284219; active means hit-call score of the fitted dose curve at least 0.9, where 1 is the maximum)
In short: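 In this morphology assay, hNP1-derived neurons received test chemical 2 h post-plating and were fixed two days later in warm paraformaldehyde/sucrose containing Hoechst 33342. Neurites, labelled by rabbit anti-βIII-tubulin (1:800) and Alexa Fluor-488 (1:500), were counted automatically.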

[9] = CCTE_Mundy_HCI_hN2_NOG_NeuriteLength: CCTE's Neurite Outgrowth Assay in human hN2 cells for Neurite Length, Mundy Lab (AID 2284220; active means hit-call score of the fitted dose curve at least 0.9, where 1 is the maximum)
In short: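 Read-out is neurite length from high-content imaging of βIII-tubulin/Alexa Fluor-488-labelled neurons, referenced to DMSO controls.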

[10] = CCTE_Mundy_HCI_hN2_NOG_NeuronCount: CCTE's Neurite Outgrowth Assay in human hN2 cells for Neuron Count, Mundy Lab (AID 2284221; active means hit-call score of the fitted dose curve at least 0.9, where 1 is the maximum)
In short: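 Read-out is the number of betaIII-tubulin-positive neurons imaged by automated high-content analysis, with DMSO as negative control.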

[11] = CCTE_Mundy_HCI_Cortical_Synap_Neur_Matur_CellBodySpotCount: CCTE's Synaptogenesis and Neurite Maturation Assay in rat cortical cells for Cell Body Spot Count, Mundy Lab (AID 2284223)
In short: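 Chemicals were applied to AraC-treated rat primary cortical cells at DIV 7 and measured at DIV 12. Fixed cells were labelled for MAP2, synaptophysin and nuclei, and high-content imaging gave cell body synaptophysin spot counts per neuron relative to DMSO.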

[12] = UKN4_HCS_LUHMES_cell_viability: Viability Assessment in the University of Konstanz (UKN) Leist Lab Neurite Outgrowth Assay in human LUHMES cells (UKN4) (AID 2284232)
In short: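 LUHMES cells differentiated 2 days, replated without cAMP/GDNF, then exposed to compounds for 24 h from attachment. Viability read by high-content fluorescence imaging after 30 min live-staining with H-33342 and calcein-AM; bidirectional fit relative to DMSO baseline.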

[13] = UKN2_HCS_IMR90_cell_viability: Viability Assessment in the University of Konstanz (UKN) Leist Lab Neural Crest Cell Migration Assay in human induced IMR90 Pluripotent Stem Cells (UKN2) (AID 2284233);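 further: viability of neural crest cells differentiated from IMR90 iPSC measured by calcein-AM fluorescence imaging; cells exposed to compound for 24 h after a 24 h migration phase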
In short: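 Neural crest cells derived from IMR90 iPSC migrate into a stopper-free zone for 24 h in EGF/FGF medium, then are exposed to compound for 24 h. Viability assessed by calcein-AM and Hoechst staining with high-content imaging, fitted bidirectionally versus DMSO.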

[14] = CCTE_Mundy_HCI_Cortical_NOG_NeuronCount: CCTE's Neurite Outgrowth Assay in rat cortical cells for Neuron Count, Mundy Lab (AID 2284236; active means hit-call score of the fitted dose curve at least 0.9, where 1 is the maximum;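 further: neurons counted by imaging betaIII-tubulin and Hoechst stained cortical cells; cells exposed to compound for about 48 hours before fixation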)
In short: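 Read-out: neuron number by high-content imaging of betaIII-tubulin (Alexa Fluor-488) and Hoechst-labelled rat primary cortical cells.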

[15] = CCTE_Mundy_HCI_hNP1_Casp3_7: CCTE's Caspase-Glo 3/7 Assay in human neuroprogenitor cells for Apoptosis, Mundy Lab (AID 2284240)
In short: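 Luminescent caspase-3/7 readout, 26.5 h post-dose, in human neural progenitor cells from WA09 embryonic stem cells. Cells grew 40–44 h at 37 °C, 5% CO2 before chemical addition. Activity analysed as signal increase over DMSO baseline.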

[16] = IUF_NPC2c_oligodendrocyte_migration_120hr: Leibniz Research Institute for Environmental Medicine (IUF) 120-hour Neural Progenitor Cell Migration Assay for Oligodendrocyte Migration (NPC2c) (AID 2284297);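 further: O4-positive oligodendrocyte migration distance divided by radial glia migration distance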
In short: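 Using fetal brain neural progenitor spheres differentiating in N2 medium at 37C, compounds were present for 120 h. Oligodendrocyte migration distance, normalized to radial glia migration, was measured from imaged O4 staining.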

[17] = IUF_NPC2a_radial_glia_migration_120hr: Leibniz Research Institute for Environmental Medicine (IUF) 120-hour Neural Progenitor Cell Migration Assay for Radial Glia Migration (NPC2a) (AID 2284298)
In short: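 Exposure of 0.3 mm primary hNPC spheres runs day 0 to 120 h with a half-volume medium change at day 3. Fixed cells get Hoechst staining; high-content analysis of nuclear positions yields radial glia migration distance per well, compared against DMSO controls.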

[18] = IUF_NPC2a_radial_glia_migration_72hr: Leibniz Research Institute for Environmental Medicine (IUF) 72-hour Neural Progenitor Cell Migration Assay for Radial Glia Migration (NPC2a) (AID 2284299)
In short: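 Human fetal cortex (GW 16-19) neural progenitor spheres, 0.3 mm, plated on poly-D-lysine/laminin in N2 differentiation medium with compound from day 0. Radial glia migration distance (um, sphere core edge to migration edge) measured manually in four directions on 72 h brightfield images; well mean used.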

[19] = IUF_NPC2b_neuronal_migration_120hr: Leibniz Research Institute for Environmental Medicine (IUF) 120-hour Neural Progenitor Cell Migration Assay for Neuron Migration (NPC2b) (AID 2284300)
In short: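 Fetal human NPC spheres migrate on PDL/laminin during 120 h compound treatment; neuronal migration distance, glia-normalized, scored versus DMSO control.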

[20] = IUF_NPC3_neuronal_differentiation_120hr: Leibniz Research Institute for Environmental Medicine (IUF) 120-hour Neuronal Differentiation Assay (NPC3) (AID 2284301)
In short: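 Human fetal (GW 16-19) neural progenitor spheres (0.3 mm) plated on poly-D-lysine/laminin in N2 differentiation medium, exposed 120 h at 37C with half-medium renewal day 3; 7 concentrations. TUBB3+ cells as % of Hoechst nuclei, CNN-identified; DMSO baseline.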

[21] = IUF_NPC4_neurite_length_120hr: Leibniz Research Institute for Environmental Medicine (IUF) 120-hour Neuronal Morphology Assay for Neurite Length (NPC4) (AID 2284302)
In short: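 Human fetal neural progenitor spheres (0.3 mm) plated on poly-D-lysine/laminin in N2 differentiation medium, exposed from day 0 for 120 h with half-medium refresh at day 3, 37C. Mean neurite length (um) of TUBB3-positive neurons from skeletonized immunostaining images; DMSO ≤0.1%.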

[22] = IUF_NPC5_oligodendrocyte_differentiation_120hr: Leibniz Research Institute for Environmental Medicine (IUF) 120-hour Oligodendrocyte Differentiation Assay (NPC5) (AID 2284304; active means hit-call score of the fitted dose curve at least 0.9, where 1 is the maximum;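 further: primary human fetal neural progenitor spheres plated to migrate and differentiate; share of O4-positive cells among Hoechst nuclei found by CNN image analysis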)
In short: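 After plating on poly-D-lysine/laminin, fetal-derived hNPC spheres differentiated for 120 h at 37C in compound-containing N2 medium, refreshed by half on day 3. O4 immunostaining over Hoechst nuclei in the migration zone gave oligodendrocyte percentage relative to DMSO.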

[23] = IUF_NPC4_neurite_area_120hr: Leibniz Research Institute for Environmental Medicine (IUF) 120-hour Neuronal Morphology Assay for Neurite Area (NPC4) (AID 2284305; active means hit-call score of the fitted dose curve at least 0.9, where 1 is the maximum)
In short: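 Human fetal neural progenitor spheres (0.3 mm) plated on poly-D-lysine/laminin in N2 differentiation medium, exposed 120 h (7 concentrations, DMSO ≤0.1%, half-medium refresh day 3). Fixed, TUBB3 immunostained; mean neurite area per neuron by Omnisphero skeletonization.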

[24] = IUF_NPC2-5_cytotoxicity_72hr: Cytotoxicity Assessment at 72 hours in the Leibniz Research Institute for Environmental Medicine (IUF) Neural Progenitor Cell Migration and Differentiation Assay for Cytotoxicity (NPC2-5) (AID 2284306; active means hit-call score of the fitted dose curve at least 0.9, where 1 is the maximum;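 further: LDH release into supernatant measured by resorufin fluorescence marking membrane damage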)
In short: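 Human fetal primary neural progenitor spheres (0.3 mm) plated on poly-D-lysine/laminin in N2 differentiation medium, exposed from day 0 at 37C. LDH-dependent resazurin-to-resorufin fluorescence in supernatant at 72 h; 7 concentrations, DMSO at most 0.1%.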

[25] = IUF_NPC2-5_cytotoxicity_120hr: Cytotoxicity Assessment at 120 hours in the Leibniz Research Institute for Environmental Medicine (IUF) Neural Progenitor Cell Migration and Differentiation Assay (NPC2-5) (AID 2284307; active means hit-call score of the fitted dose curve at least 0.9, where 1 is the maximum)
In short: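 Membrane-integrity loss is quantified by LDH in supernatant after five days of exposure of migrating, differentiating human fetal NPC spheres; seven serially diluted concentrations are tested with DMSO kept at or below 0.1%.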

[26] = IUF_NPC2-5_cell_number_120hr: Cell Number Assessment at 120 hours in the Leibniz Research Institute for Environmental Medicine (IUF) Neural Progenitor Cell Migration and Differentiation Assay (NPC2-5) (AID 2284308);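 further: count of Hoechst-stained nuclei in migration zone around plated human neural progenitor spheres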
In short: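 Seven-point serial dilutions plus solvent control were applied to plated 0.3 mm hNPC spheres at differentiation start, with medium half-replaced at day 3. Nuclei positive for Hoechst in the migration zone were enumerated at 120 h.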

[27] = IUF_NPC2-5_viability_120hr: Viability Assessment at 120 hours in the Leibniz Research Institute for Environmental Medicine (IUF) Neural Progenitor Cell Migration and Differentiation Assay (NPC2-5) (AID 2284312)
In short: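 Human fetal neural progenitor spheres (0.3 mm) plated on poly-D-lysine/laminin in N2 differentiation medium, exposed 120 h with half-medium refresh at day 3. Viability by alamar blue resazurin fluorescence; 7 concentrations, DMSO max 0.1%.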

Measured: outcome

CC(C)(C)NCC(O)c1cc(O)cc(O)c1 (configuration not stated)
inactive: all assays above
